Data on one compound can be found in PubChem BioAssay AID743293 (Broad Institute, 2014).

Potency and affinity values are given separately. The source made the active and inactive calls.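 Rule for the calls: active = compounds lowering fluorescence with a fitted half-maximal concentration at or below a set limit tied to top dose; inconclusive = flat curve with 30 to 70% inhibition, or poor fit; inactive = the rest.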

This experiment addresses Caspase-9 (Homo sapiens) (UniProt P55211). The experiment in a line: inhibitors of purified CASP9 protease – biochemical, fluorescence, plate reader, cherry-picked samples, selectivity assay for caspase-6 inhibitor project, dose response (AID 743293).

Sequence of Caspase-9 (Homo sapiens) (P55211 whole entry, looked up): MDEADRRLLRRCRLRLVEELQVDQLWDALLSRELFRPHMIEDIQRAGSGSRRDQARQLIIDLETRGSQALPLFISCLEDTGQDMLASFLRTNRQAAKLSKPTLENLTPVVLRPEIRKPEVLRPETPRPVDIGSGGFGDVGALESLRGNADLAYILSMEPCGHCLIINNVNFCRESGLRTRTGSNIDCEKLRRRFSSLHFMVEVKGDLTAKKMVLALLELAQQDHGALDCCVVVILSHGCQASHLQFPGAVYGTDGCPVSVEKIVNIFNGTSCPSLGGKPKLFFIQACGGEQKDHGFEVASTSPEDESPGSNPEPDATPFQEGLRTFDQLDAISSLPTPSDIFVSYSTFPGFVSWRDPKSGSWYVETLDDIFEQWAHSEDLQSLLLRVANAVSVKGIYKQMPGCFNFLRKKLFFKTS

On to `CC(Cc1ccc(O)cc1)NCC(O)c1ccc(O)c(O)c1` (stereo unspecified), for which the outcome was inactive.
